Holding throughout (test): DAPPL (digital affinity profiling via proximity ligation, sequencing); 10 mM Tris-HCl pH 7.5, 50 mM NaCl, 1 mM DTT, 4% glycerol, room temperature, 30 min; GST-TFs on glutathione beads, 16-mer random dsDNA library, 0.1% formaldehyde crosslink after washing; high values mean tight binding
Assay [1] addresses T1, FEV (Homo sapiens, UniProt Q99581 1-238).
T1 sequence: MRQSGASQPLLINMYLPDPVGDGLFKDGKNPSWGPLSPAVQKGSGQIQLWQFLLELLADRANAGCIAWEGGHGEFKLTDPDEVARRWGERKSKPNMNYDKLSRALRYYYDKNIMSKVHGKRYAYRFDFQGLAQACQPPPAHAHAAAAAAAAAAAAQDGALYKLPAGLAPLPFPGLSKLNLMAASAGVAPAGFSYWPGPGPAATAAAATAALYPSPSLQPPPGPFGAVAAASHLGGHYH
The following applies: protein: recombinant; tags: N-terminal GST; dsDNA, one strand shown. Put shortly:
(§1)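 Human transcription factors fused to GST were expressed in yeast, captured on glutathione beads, given DNA barcodes and pooled with a GST-only negative control. Pools were incubated with 200 nmole of a 16-mer random double-stranded DNA library in Tris/NaCl/DTT/glycerol buffer at room temperature for 30 min. They were then washed, crosslinked with 0.1% formaldehyde, proximity-ligated (BsaI/T4 ligase, 1 h, 37 °C), PCR-amplified and sequenced on an Illumina NextSeq500. Binding signal is each 6-mer's read frequency for a factor divided by its frequency for the GST control.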

Assay [2] deals with ETV5 (Homo sapiens, UniProt P41161 1-510). The following applies: protein: recombinant; tags: N-terminal GST; dsDNA, one strand shown. Summed up:
as §1

Assay [3] addresses HSF1 (Homo sapiens, UniProt Q00613 1-529). As to conditions: protein: recombinant; tags: N-terminal GST; chain copies: 3; dsDNA, one strand shown. Summed up:
as §1

The target in assay [4] is T2, SPIC (Homo sapiens, UniProt Q8N5J4 1-248).
T2 sequence: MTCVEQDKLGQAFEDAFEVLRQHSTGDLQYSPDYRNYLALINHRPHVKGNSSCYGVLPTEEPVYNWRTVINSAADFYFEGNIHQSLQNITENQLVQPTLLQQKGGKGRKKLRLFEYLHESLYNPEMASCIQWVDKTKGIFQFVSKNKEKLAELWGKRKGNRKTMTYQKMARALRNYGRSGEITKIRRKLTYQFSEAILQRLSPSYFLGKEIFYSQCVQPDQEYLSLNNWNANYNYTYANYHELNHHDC
The following applies: protein: recombinant; tags: N-terminal GST; dsDNA, one strand shown. Put shortly: as §1

Assay [5] addresses ELF4 (Homo sapiens, UniProt Q99607 1-663). The following applies: protein: recombinant; tags: N-terminal GST; dsDNA, one strand shown. Summed up:
as §1

The target of assay [6] is T3, ELK4 (Homo sapiens, UniProt P28324-2 1-405).
T3 sequence: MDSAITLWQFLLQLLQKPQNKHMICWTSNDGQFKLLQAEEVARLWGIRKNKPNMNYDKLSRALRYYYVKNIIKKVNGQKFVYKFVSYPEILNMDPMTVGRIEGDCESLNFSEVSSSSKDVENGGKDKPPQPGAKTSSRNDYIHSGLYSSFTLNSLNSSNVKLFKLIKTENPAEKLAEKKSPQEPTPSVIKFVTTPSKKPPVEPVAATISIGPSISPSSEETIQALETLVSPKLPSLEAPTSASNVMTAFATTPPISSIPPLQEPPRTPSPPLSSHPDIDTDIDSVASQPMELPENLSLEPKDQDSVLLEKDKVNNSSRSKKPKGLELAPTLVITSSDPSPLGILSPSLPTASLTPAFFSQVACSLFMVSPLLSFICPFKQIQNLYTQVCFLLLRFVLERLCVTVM
The following applies: protein: recombinant; tags: N-terminal GST; dsDNA, one strand shown. Put shortly:
as §1

Assay [7] deals with T4, ETV2 (Homo sapiens, UniProt O00321 1-342).
T4 sequence: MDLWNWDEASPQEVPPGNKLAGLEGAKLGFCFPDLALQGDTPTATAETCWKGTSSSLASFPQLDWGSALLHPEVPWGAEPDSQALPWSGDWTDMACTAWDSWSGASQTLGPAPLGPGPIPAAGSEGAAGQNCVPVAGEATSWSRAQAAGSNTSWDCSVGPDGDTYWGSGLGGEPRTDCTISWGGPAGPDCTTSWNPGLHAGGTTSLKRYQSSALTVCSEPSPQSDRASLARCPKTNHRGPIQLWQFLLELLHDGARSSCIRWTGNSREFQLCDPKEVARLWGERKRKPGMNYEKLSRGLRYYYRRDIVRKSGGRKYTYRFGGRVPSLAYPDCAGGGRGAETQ
The following applies: protein: recombinant; tags: N-terminal GST; dsDNA, one strand shown. Summed up:
as §1

Assay [8] deals with T5, ELF3 (Homo sapiens, UniProt P78545 1-371).
T5 sequence: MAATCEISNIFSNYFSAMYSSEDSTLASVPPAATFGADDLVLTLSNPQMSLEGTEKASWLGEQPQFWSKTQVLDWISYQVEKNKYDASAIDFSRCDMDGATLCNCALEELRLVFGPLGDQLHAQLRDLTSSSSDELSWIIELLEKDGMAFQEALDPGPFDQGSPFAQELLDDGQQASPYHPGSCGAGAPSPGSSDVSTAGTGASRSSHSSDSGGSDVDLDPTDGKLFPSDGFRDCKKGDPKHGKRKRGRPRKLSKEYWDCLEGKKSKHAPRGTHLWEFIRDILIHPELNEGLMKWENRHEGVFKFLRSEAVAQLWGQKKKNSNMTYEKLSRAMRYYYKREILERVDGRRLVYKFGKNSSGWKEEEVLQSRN
The following applies: protein: recombinant; tags: N-terminal GST; dsDNA, one strand shown. Put shortly: as §1

Assay [9] has as its target ETV1 (Homo sapiens, UniProt P50549 1-477). The following applies: protein: recombinant; tags: N-terminal GST; dsDNA, one strand shown. Summed up: as §1

Chain of HSF1 (Q00613 whole entry): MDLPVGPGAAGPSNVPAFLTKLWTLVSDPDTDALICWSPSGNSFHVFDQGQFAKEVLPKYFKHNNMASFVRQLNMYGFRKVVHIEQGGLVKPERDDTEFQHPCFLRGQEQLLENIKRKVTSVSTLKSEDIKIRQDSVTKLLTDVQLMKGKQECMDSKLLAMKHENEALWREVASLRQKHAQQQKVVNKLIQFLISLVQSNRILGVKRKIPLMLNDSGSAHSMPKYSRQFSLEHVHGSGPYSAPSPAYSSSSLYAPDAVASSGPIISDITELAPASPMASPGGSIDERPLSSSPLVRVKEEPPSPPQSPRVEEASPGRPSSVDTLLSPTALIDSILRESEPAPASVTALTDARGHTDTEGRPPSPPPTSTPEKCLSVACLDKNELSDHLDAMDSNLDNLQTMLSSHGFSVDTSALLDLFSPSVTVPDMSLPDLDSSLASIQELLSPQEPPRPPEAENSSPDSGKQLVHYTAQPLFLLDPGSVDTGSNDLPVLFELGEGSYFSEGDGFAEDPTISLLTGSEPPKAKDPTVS
Chain of ETV5 (P41161 whole entry): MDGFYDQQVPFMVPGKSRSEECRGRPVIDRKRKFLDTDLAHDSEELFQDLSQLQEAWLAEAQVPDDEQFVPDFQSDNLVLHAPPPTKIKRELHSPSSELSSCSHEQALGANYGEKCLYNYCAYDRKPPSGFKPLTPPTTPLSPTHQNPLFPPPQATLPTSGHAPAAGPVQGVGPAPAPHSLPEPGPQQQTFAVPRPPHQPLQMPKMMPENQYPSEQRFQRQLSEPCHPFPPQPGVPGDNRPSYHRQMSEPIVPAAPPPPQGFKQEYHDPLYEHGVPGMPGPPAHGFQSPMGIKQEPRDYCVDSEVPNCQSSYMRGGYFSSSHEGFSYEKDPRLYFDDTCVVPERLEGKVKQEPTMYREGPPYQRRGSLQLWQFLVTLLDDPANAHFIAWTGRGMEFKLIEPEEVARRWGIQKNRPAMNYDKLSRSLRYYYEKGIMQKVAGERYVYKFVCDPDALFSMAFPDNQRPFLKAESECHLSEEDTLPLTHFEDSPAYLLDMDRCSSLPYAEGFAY
Chain of ELF4 (Q99607 whole entry): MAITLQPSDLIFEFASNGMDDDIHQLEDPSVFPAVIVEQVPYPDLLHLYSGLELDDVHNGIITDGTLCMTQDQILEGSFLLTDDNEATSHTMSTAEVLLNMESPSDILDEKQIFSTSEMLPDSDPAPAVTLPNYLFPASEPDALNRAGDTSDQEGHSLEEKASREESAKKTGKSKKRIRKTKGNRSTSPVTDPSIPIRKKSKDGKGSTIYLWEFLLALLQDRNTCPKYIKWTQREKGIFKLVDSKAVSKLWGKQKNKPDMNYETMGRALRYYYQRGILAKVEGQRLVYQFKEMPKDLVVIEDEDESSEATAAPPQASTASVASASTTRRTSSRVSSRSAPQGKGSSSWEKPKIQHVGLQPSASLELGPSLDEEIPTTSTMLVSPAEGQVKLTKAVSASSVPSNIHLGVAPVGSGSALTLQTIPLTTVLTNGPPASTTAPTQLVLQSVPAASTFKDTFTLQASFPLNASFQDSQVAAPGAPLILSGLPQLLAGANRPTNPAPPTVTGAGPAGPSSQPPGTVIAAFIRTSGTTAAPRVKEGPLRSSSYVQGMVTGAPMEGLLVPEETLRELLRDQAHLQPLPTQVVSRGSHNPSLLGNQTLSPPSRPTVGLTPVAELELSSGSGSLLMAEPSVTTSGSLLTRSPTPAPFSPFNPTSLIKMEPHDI
Chain of ETV1 (P50549 whole entry): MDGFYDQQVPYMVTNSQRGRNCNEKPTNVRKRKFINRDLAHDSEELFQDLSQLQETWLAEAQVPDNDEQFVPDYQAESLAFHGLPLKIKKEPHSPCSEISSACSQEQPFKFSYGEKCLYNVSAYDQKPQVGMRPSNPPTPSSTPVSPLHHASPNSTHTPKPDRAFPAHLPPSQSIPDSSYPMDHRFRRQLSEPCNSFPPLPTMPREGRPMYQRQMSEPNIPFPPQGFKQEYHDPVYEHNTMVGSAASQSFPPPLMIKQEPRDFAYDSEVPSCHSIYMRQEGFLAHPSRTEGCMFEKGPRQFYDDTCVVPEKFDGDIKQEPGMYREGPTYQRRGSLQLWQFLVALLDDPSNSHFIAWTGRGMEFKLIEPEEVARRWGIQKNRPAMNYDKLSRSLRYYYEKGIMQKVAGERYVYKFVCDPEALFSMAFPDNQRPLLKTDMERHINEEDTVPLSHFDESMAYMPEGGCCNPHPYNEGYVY

As to CCTGCA, the binding signal was 1.26 fold enrichment (6-mer frequency, TF over GST control) in assay [1]; 1.39 fold enrichment (6-mer frequency, TF over GST control) in [2]; 1.11 fold enrichment (6-mer frequency, TF over GST control) in assay [3]; 1.15 fold enrichment (6-mer frequency, TF over GST control) in [4]; 1.3 fold enrichment (6-mer frequency, TF over GST control) in [5]; 1.27 fold enrichment (6-mer frequency, TF over GST control) in [6]. Further, the binding signal in assay [7] was 1.22 fold enrichment (6-mer frequency, TF over GST control); in assay [8], 1.68 fold enrichment (6-mer frequency, TF over GST control); in assay [9], 1.28 fold enrichment (6-mer frequency, TF over GST control).

As to GTTCCG, the binding signal in [1] was 1.99 fold enrichment (6-mer frequency, TF over GST control); in assay [2] it was 1.94 fold enrichment (6-mer frequency, TF over GST control); in assay [3], 1.05 fold enrichment (6-mer frequency, TF over GST control); in assay [4] it was 2.08 fold enrichment (6-mer frequency, TF over GST control); in [5], 1.64 fold enrichment (6-mer frequency, TF over GST control); in assay [6], 1.79 fold enrichment (6-mer frequency, TF over GST control). For the same sequence, the binding signal is 1.61 fold enrichment (6-mer frequency, TF over GST control) in assay [7]; 1.82 fold enrichment (6-mer frequency, TF over GST control) in assay [8]; 2.07 fold enrichment (6-mer frequency, TF over GST control) in assay [9].

As for CCACAA, the binding signal in assay [1] was 1.15 fold enrichment (6-mer frequency, TF over GST control); in [2], 1.19 fold enrichment (6-mer frequency, TF over GST control); in assay [3] it was 1.1 fold enrichment (6-mer frequency, TF over GST control); in [4] it was 1.09 fold enrichment (6-mer frequency, TF over GST control); in [5], 1.17 fold enrichment (6-mer frequency, TF over GST control); in assay [6], 1.07 fold enrichment (6-mer frequency, TF over GST control). Further, the binding signal in assay [7] was 1.14 fold enrichment (6-mer frequency, TF over GST control); in [8], 1.39 fold enrichment (6-mer frequency, TF over GST control); in assay [9], 1.19 fold enrichment (6-mer frequency, TF over GST control).

As for CTCGGT, the binding signal in assay [1] is 1.01 fold enrichment (6-mer frequency, TF over GST control); in assay [2] it was 1.1 fold enrichment (6-mer frequency, TF over GST control); in assay [3] it was 1.04 fold enrichment (6-mer frequency, TF over GST control); in assay [4], 1.06 fold enrichment (6-mer frequency, TF over GST control); in assay [5], 1.09 fold enrichment (6-mer frequency, TF over GST control); in assay [6], 1.12 fold enrichment (6-mer frequency, TF over GST control). Further, the binding signal in [7] was 1.19 fold enrichment (6-mer frequency, TF over GST control); in assay [8], 1.16 fold enrichment (6-mer frequency, TF over GST control); in [9], 1.15 fold enrichment (6-mer frequency, TF over GST control).

Take ATGTCC: the binding signal in assay [1] is 1.84 fold enrichment (6-mer frequency, TF over GST control); in [2], 1.62 fold enrichment (6-mer frequency, TF over GST control); in assay [3], 1.03 fold enrichment (6-mer frequency, TF over GST control); in assay [4], 1.54 fold enrichment (6-mer frequency, TF over GST control); in assay [5] it was 1.51 fold enrichment (6-mer frequency, TF over GST control); in assay [6], 1.57 fold enrichment (6-mer frequency, TF over GST control). In addition, the binding signal in assay [7] is 1.77 fold enrichment (6-mer frequency, TF over GST control); in assay [8] it was 1.85 fold enrichment (6-mer frequency, TF over GST control); in assay [9], 1.66 fold enrichment (6-mer frequency, TF over GST control).

Take CGACAT: the binding signal is 1.31 fold enrichment (6-mer frequency, TF over GST control) in assay [1]; 1.26 fold enrichment (6-mer frequency, TF over GST control) in assay [2]; 1.07 fold enrichment (6-mer frequency, TF over GST control) in assay [3]; 1.32 fold enrichment (6-mer frequency, TF over GST control) in assay [4]; 1.32 fold enrichment (6-mer frequency, TF over GST control) in assay [5]; 1.3 fold enrichment (6-mer frequency, TF over GST control) in [6]. In addition, the binding signal in assay [7] was 1.26 fold enrichment (6-mer frequency, TF over GST control); in assay [8], 1.42 fold enrichment (6-mer frequency, TF over GST control); in assay [9], 1.37 fold enrichment (6-mer frequency, TF over GST control).

Regarding GACCTG, the binding signal was 1.32 fold enrichment (6-mer frequency, TF over GST control) in [1]; 1.28 fold enrichment (6-mer frequency, TF over GST control) in assay [2]; 1.01 fold enrichment (6-mer frequency, TF over GST control) in [3]; 1.24 fold enrichment (6-mer frequency, TF over GST control) in [4]; 1.28 fold enrichment (6-mer frequency, TF over GST control) in assay [5]; 1.29 fold enrichment (6-mer frequency, TF over GST control) in assay [6]. The binding signal is 1.45 fold enrichment (6-mer frequency, TF over GST control) in [7]; 1.2 fold enrichment (6-mer frequency, TF over GST control) in assay [8]; 1.21 fold enrichment (6-mer frequency, TF over GST control) in assay [9].

The record behind these values is PMC7862700, “An all-to-all approach to the identification of sequence-specific readers for epigenetic DNA modifications on cytosine”.
